Experimental data published in PubChem BioAssay (NCATS).
Records with an inconclusive call do not appear. Active and inactive are the calls of the source. Unless noted, calls come from the whole dose curve; as a rule, active = well fitted curve in the direction sought with a large enough effect; inconclusive = small, poorly fitted or top-dose-only effect, or another doubt; inactive = no such curve, though single readings can be large; an effect the other way counts as inactive or inconclusive.

Tests used:
[1] = AP1 Signaling Pathway (AID 357; active = well fitted curve in either direction with a large enough effect, not every such curve was filed as active;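 note: ME-180 reporter cells stimulated with EGF at its EC50 level; % is set by controls: 0 for no effect and ±100 for the full control effect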); details: ME-180 AP-1-bla reporter, EGF-induced, beta-lactamase ratio, 5 h; at 17.2 µM (top of the series) unless noted
How it was run: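 Beta-lactamase reporter under AP-1 response element, ME-180 background. Stimulus: EC50 EGF. Compound exposure 5 h, 37 °C. Detection: CCF4, 2.5 h RT, 460/530 nm. Values: AC50 from titration.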

[2] = Stat Signaling Pathway (AID 446; active = well fitted curve in either direction with a large enough effect, not every such curve was filed as active;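 note: ME-180 cervical cancer cells given 40 pM IL-6 alongside compound; SIE-controlled beta-lactamase reporter measured as 460/530 nm FRET emission ratio; % is set by controls: 0 for no effect and ±100 for the full control effect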)
How it was run: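 FRET read-out (405 nm excitation, 460/530 nm emission) of a beta-lactamase reporter under a STAT-inducible element in ME-180 cervical carcinoma cells. Cells with compound receive 40 pM IL-6 for 5 h. Values are normalised to AC90 stimulation and AC90 JAK-inhibitor controls.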

[3] = biological target: Glucocorticoid receptor (Homo sapiens) (UniProt P04150); test: GR-GFP Redistribution (AID 450;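 active = compounds whose dose series gives a full or clear partial fitted curve of increased nuclear translocation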; note: potency is the fitted concentration of half-maximal effect); details: U2OS GR-GFP nuclear translocation, laser cytometry, 2 h
Glucocorticoid receptor (Homo sapiens), sequence (P04150 whole entry, looked up, the tested form may be a part): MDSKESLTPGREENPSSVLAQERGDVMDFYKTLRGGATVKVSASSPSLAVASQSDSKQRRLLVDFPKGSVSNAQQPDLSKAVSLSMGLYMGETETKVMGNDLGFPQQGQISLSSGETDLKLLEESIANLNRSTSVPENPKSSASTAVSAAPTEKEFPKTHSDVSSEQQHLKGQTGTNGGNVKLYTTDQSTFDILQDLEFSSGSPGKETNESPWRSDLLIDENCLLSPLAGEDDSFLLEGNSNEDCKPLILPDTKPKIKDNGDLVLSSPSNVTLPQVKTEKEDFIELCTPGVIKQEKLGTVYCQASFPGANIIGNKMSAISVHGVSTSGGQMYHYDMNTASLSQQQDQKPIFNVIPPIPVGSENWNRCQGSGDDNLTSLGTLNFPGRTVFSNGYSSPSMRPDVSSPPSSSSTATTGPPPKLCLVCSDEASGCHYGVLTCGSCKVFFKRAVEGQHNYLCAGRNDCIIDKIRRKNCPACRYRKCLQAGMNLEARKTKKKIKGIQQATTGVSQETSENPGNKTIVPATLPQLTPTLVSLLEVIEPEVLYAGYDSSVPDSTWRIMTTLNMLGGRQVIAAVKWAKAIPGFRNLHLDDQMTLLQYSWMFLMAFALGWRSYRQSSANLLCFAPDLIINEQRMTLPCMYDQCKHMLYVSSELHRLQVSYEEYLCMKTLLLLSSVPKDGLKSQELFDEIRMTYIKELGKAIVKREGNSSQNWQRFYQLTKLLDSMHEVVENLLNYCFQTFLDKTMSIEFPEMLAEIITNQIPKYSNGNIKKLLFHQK

[4] = biological target: Glucocorticoid receptor (Homo sapiens) (UniProt P04150); test: GR-EFC Redistribution (AID 451; calls by dose curve; note: potency is the fitted concentration of half-maximal effect); details: CHO-K1 GR-EFC translocation, beta-gal luminescence, 2 h
How it was run: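 Translocation of GR-ED fusion to nuclear EA restores b-gal, read by luminescence after 1 h room-temperature detection. Engineered CHO-K1 biosensor cells, 1,000/well, exposed 2 h at 37 C to titrations up to 46 uM final.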

[5] = biological target: Mitogen-activated protein kinase 10 (Mus musculus) (UniProt Q61831); test: JNK3 AlphaScreen Assay (AID 530; active = well fitted curve in either direction with a large enough effect, not every such curve was filed as active;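 note: kinase came from lysate of stimulated human HepG2 cells; signal reports phosphorylation of biotinylated GST-cJun 1-79 at Ser73 with 10 µM ATP; % is set by controls: 0 for no effect and ±100 for the full control effect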)
How it was run: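 qHTS titrations with 15 min compound pre-incubation before adding ATP (10 uM final). Read-out: AlphaScreen of Ser73-phosphorylated biotin-GST-cJun using HepG2 lysate JNK3 activated by IL-1β and TNFα.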

[6] = biological target: 3',5'-cyclic-AMP phosphodiesterase 4B (Homo sapiens) (UniProt Q07343); test: qHTS Assay for Inhibitors of PDE-IV (AID 607; active = well fitted activation curve with a large enough effect in the main read-out, with a control signal flat, not every such curve was filed as active; note: % of control where 0% means no effect)
3',5'-cyclic-AMP phosphodiesterase 4B (Homo sapiens), sequence (Q07343 whole entry, looked up): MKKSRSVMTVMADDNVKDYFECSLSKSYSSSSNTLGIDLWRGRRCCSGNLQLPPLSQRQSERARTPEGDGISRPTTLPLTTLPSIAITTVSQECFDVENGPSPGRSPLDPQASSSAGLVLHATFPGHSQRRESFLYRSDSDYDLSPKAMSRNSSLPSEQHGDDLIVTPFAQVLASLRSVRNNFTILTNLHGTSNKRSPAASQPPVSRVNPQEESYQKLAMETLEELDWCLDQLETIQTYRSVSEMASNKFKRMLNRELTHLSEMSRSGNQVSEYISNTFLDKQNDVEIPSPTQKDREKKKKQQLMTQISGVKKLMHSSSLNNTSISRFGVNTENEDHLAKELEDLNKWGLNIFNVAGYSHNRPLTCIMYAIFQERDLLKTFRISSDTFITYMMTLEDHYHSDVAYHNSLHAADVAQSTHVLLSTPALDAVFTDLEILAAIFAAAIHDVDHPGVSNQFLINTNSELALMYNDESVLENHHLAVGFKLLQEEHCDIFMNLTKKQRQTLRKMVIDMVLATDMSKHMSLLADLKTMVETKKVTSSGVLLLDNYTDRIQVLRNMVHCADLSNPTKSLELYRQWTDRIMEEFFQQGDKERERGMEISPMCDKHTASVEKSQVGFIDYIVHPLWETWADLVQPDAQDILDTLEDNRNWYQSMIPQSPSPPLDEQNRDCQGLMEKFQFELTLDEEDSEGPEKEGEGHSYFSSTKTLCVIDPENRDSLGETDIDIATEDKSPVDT
How it was run: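 Cell-based read-out of cAMP via a modified cyclic nucleotide-gated channel and membrane potential dye (535/590 nm) in HEK293 cells expressing PDE4 endogenously. Compounds tested up to 22.9 uM final; 100 uM RO 20-1724 reference.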

[7] = biological target: Guanine nucleotide-binding protein G(i) subunit alpha-1 (Homo sapiens) (UniProt P63096); test: qHTS Assay for Inhibitors of RGS12 GoLoco Motif Activity (Green Fluorophore) (AID 879);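 note: 0% = labeled peptide with Gαi1 and full inhibition = labeled peptide alone without protein; negative values mean loss of peptide binding seen as reduced polarization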
Guanine nucleotide-binding protein G(i) subunit alpha-1 (Homo sapiens), sequence (P63096 whole entry, looked up): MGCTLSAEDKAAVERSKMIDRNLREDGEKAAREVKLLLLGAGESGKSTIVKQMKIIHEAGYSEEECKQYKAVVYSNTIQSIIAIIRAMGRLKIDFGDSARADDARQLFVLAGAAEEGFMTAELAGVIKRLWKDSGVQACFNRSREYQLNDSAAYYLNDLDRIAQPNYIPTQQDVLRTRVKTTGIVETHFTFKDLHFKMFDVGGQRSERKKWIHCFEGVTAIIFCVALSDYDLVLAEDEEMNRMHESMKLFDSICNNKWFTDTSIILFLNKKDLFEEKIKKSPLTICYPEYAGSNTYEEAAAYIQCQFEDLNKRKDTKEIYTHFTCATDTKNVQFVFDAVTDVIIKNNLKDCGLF
How it was run: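 A drop in FITC polarization marked displacement of the FITC-tagged RGS12 GoLoco peptide (10 nM) from Gαi1 (50 nM). Compounds were incubated 10 min at room temperature in Tris pH 7.5 buffer containing 150 mM NaCl, 0.1 mM GDP and 0.05% NP40; unlabeled peptide titration served as control.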

[8] = biological target: Cytochrome P450 2D6 (Homo sapiens) (UniProt P10635); test: qHTS Assay for Inhibitors and Substrates of Cytochrome P450 2D6 (AID 891); note: nearly all actives have a fitted effect of over 60% in size; note: potency is the fitted concentration of half-maximal effect
Cytochrome P450 2D6 (Homo sapiens), sequence (P10635 whole entry, looked up): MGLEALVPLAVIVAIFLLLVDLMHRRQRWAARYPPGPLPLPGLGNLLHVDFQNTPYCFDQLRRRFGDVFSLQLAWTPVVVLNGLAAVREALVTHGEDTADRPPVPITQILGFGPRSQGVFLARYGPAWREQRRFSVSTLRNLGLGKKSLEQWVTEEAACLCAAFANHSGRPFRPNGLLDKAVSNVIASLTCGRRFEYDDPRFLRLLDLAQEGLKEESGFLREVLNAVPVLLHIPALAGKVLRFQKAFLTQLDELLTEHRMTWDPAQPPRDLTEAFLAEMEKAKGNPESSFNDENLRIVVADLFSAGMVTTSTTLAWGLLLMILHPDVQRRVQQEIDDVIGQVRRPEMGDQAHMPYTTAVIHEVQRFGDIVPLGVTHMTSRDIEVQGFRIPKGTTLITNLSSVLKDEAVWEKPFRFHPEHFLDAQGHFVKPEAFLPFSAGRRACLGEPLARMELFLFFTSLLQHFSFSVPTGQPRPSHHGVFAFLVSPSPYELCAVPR
How it was run: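 Luminescent read-out of luciferin formed by 5 nM human CYP2D6 demethylating 30 uM Luciferin-ME EGE (Km level) over 60 min at room temperature after NADPH regeneration addition. Data normalized to full inhibition by 1.43 uM quinidine.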

[9] = qHTS Assay for Identification of Small Molecule Antagonists for NFkB Signaling Pathway (AID 895; active = well fitted inhibition curve with a large enough effect in the signal ratio, with a control signal flat, not every such curve was filed as active; the % refers to the signal ratio; note: potency is the fitted concentration of half-maximal effect)
How it was run: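 Beta-lactamase reporter read-out (460 and 530 nm emission ratio, 405 nm excitation, 2 hrs substrate loading RT) after 5 hr stimulation with 10 pM TNF alpha in compound-treated NFkB-bla ME-180 cells in low-serum medium.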

[10] = qHTS Assay for Identification of Small Molecule Agonists for Thrombopoietin (TPO) Signaling Pathway (AID 917); note: % is set by controls: 0 for no effect and ±100 for the full control effect
How it was run: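 First, Ba/F3 cells with human TPO receptor were held overnight without IL-3. Next, compounds and TPO (26 pM final) were added. After 24 hrs at 37 C, luciferase detection reagent was added and luminescence measured following 10 min at room temperature.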

[11] = biological target: Pyruvate kinase (Leishmania mexicana) (UniProt Q27686); test: qHTS Validation Assay for Inhibitors of Leishmania Mexicana Pyruvate Kinase (AID 945);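 note: 0% = DMSO only neutral control wells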
Pyruvate kinase (Leishmania mexicana), sequence (Q27686 2-499 E452W): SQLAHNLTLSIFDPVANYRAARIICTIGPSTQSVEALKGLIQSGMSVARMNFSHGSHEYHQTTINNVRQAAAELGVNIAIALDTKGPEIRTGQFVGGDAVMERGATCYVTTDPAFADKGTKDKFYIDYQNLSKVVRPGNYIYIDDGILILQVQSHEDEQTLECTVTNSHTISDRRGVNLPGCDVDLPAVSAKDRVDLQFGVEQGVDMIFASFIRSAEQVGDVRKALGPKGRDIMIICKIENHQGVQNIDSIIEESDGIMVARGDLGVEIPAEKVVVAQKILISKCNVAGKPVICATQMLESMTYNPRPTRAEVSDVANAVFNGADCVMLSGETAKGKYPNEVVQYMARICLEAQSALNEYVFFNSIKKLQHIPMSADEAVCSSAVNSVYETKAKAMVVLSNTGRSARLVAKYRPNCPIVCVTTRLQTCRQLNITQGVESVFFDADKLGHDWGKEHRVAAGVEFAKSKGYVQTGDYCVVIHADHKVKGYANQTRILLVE
How it was run: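 Read-out: luminescence from PKLight stop/detection reagent, data normalized to DMSO. Reaction: 0.2 nM E451W LmPYK, 0.5 mM PEP, 0.1 mM ADP, pH 7.2, 1 h room temperature.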

[12] = biological target: Pyruvate kinase PKM (Homo sapiens) (UniProt P14618); test: qHTS Assay for Activators of Human Muscle Pyruvate Kinase (AID 954; active = well fitted curve in the direction sought with a large enough effect, not every such curve was filed as active;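 note: 0% = uninhibited enzyme and -100% = no enzyme or full thiadiazolimine inhibition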)
How it was run: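 ATP production by PKM2 detected via luciferase luminescence after 1 h room-temperature reaction (0.1 nM enzyme, PEP at Km 0.5 mM, ADP 0.1 mM, pH 7.2 imidazole buffer). Inhibition scaled to no-enzyme control; activation referenced to 0.3 nM enzyme wells.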

[13] = biological target: Alpha-galactosidase (Coffea arabica) (UniProt Q42656); test: Counterscreen for Glucocerebrosidase Inhibitors: qHTS Assay for Coffee Bean alpha-Galactosidase at pH 4.5 (AID 957);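 note: plate controls were enzyme alone for no effect and no enzyme for full effect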
Alpha-galactosidase (Coffea arabica), sequence (Q42656 whole entry, looked up): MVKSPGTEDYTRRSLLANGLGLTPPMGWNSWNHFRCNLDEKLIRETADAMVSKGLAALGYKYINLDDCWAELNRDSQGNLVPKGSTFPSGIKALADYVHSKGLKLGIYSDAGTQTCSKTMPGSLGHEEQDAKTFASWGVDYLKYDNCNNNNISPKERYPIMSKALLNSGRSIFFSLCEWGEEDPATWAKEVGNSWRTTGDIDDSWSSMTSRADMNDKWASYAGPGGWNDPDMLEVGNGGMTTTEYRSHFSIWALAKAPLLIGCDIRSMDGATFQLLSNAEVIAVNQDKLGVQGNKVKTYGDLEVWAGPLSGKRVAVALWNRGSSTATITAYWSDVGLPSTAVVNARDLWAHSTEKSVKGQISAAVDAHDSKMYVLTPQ
How it was run: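 Fluorogenic qHTS at pH 4.5 (citrate buffer with Tween-20): 2 nM enzyme, 80 uM 4-MU-alpha-galactoside substrate, compound titrated 0.7 nM to 77 uM, 20 min room temperature. Glycine/NaOH stop; 4-MU read Ex 365/Em 440; Hill-equation AC50 against no-enzyme and enzyme controls.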

[14] = biological target: Alpha-galactosidase A (Homo sapiens) (UniProt P06280); test: Counterscreen for Glucocerebrosidase Inhibitors: qHTS Assay for Human alpha-Galactosidase at pH 4.5 (AID 992); note: 0% is about no effect
Alpha-galactosidase A (Homo sapiens), sequence (P06280 whole entry, looked up): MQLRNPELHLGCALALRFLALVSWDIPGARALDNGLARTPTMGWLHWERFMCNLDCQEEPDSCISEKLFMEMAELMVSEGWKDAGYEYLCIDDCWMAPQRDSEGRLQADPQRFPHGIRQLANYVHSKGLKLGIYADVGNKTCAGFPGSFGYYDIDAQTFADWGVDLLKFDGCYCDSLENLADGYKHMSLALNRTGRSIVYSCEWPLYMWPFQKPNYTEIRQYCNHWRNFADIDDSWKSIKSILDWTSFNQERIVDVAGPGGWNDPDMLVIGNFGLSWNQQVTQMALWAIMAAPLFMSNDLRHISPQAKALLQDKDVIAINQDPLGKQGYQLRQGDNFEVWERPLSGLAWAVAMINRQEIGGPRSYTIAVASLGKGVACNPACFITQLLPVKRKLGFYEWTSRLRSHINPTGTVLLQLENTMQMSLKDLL
How it was run: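 Fluorogenic 1536-well qHTS at pH 4.5 (citrate, Tween-20): 2 nM enzyme, 80 uM 4-MU-alpha-galactoside, 20 min room temperature, NaOH/glycine stop. Titration 0.7 nM to 77 uM, data normalized to no-enzyme and full-activity controls, Hill-fitted AC50.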

[15] = biological target: alpha-glucosidase (Oryza sativa, rice) (UniProt Q653V4); test: Counterscreen for Glucocerebrosidase Inhibitors: qHTS Assay for Rice alpha-Glucosidase at pH 5.0 (AID 997);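 note: 0% = full activity with enzyme and -100% = basal without enzyme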
How it was run: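 Endpoint fluorogenic assay at pH 5.0: compounds (0.7 nM to 77 uM) titrated against 4 nM rice enzyme and 400 uM 4-MU-alpha-glucoside for 20 min at room temperature; NaOH/glycine stop, read ex 365/em 440 nm, Hill-fitted AC50.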

[16] = biological target: Alpha-galactosidase (Coffea arabica) (UniProt Q42656); test: Counterscreen for Glucocerebrosidase Inhibitors: qHTS Assay for Coffee Bean alpha-Galactosidase at pH 5.9 (AID 998);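 note: plate controls were uninhibited enzyme for no effect and no-enzyme basal signal for full effect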
How it was run: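 Fluorogenic 4-MU substrate hydrolysis, 80 uM substrate and 2 nM coffee bean alpha-galactosidase, pH 5.9 citrate buffer, 20 min at room temperature, then NaOH/glycine stop. Titration 0.7 nM–77 uM, normalized to no-enzyme and enzyme controls, AC50 via Hill equation.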

[17] = biological target: Cytochrome P450 1A2 (Homo sapiens) (UniProt P05177); test: p450-cyp1a2 (AID 410; calls by dose curve; note: potency is the fitted concentration of half-maximal effect;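 for activity change, negative = inhibition: -100% = full effect of reference inhibitor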)
Cytochrome P450 1A2 (Homo sapiens), sequence (P05177 whole entry, looked up): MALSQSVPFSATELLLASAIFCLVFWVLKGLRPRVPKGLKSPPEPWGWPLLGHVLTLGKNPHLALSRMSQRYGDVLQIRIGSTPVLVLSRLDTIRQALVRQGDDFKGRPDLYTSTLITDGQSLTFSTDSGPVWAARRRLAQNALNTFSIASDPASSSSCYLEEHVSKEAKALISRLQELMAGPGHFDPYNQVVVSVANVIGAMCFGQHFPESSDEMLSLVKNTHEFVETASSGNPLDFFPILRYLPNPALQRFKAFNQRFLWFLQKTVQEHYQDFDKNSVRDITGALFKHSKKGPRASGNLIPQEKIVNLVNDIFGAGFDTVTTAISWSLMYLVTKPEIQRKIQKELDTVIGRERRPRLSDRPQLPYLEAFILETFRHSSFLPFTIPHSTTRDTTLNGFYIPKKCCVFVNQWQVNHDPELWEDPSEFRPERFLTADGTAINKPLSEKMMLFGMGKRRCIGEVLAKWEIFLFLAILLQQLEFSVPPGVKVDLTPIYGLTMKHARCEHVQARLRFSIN
How it was run: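 Luminescent demethylation readout: Luciferin-ME (100uM, equal to Km) turned over by 20nM CYP1A2 for 60 min at room temperature after NADPH regeneration addition, following 10 min compound preincubation. Normalization used 57 uM furafylline as full inhibition.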

[18] = biological target: Cytochrome P450 2C9 (Homo sapiens) (UniProt P11712); test: qHTS Assay for Inhibitors and Substrates of Cytochrome P450 2C9 (AID 883); note: % is set by controls: 0 for no effect and ±100 for the full control effect; nearly all actives have a fitted effect of over 60% in size
How it was run: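 Turnover of Luciferin-H (100uM, KM) by 10nM human CYP2C9 was measured over 60 min at 37C with NADPH regeneration; inhibitors and some substrates reduce luminescence. Data normalized to sulphaphenazole 57uM.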

[19] = biological target: Cytochrome P450 3A4 (Homo sapiens) (UniProt P08684); test: qHTS Assay for Inhibitors and Substrates of Cytochrome P450 3A4 (AID 884); note: % is set by controls: 0 for no effect and ±100 for the full control effect; nearly all actives have a fitted effect of over 50% in size
How it was run: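 Luminescent readout of luciferin produced by CYP3A4 (20 nM) dealkylation of Luciferin-PPXE, 25 uM (its KM). NADPH-driven reaction ran 60 min at RT after 10 min compound preincubation; data scaled to 57 uM ketoconazole as 100% inhibition.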

[20] = biological target: Cytochrome P450 2C19 (Homo sapiens) (UniProt P33261); test: qHTS Assay for Inhibitors and Substrates of Cytochrome P450 2C19 (AID 899); note: % is set by controls: 0 for no effect and ±100 for the full control effect; nearly all actives have a fitted effect of over 60% in size
Cytochrome P450 2C19 (Homo sapiens), sequence (P33261 whole entry, looked up): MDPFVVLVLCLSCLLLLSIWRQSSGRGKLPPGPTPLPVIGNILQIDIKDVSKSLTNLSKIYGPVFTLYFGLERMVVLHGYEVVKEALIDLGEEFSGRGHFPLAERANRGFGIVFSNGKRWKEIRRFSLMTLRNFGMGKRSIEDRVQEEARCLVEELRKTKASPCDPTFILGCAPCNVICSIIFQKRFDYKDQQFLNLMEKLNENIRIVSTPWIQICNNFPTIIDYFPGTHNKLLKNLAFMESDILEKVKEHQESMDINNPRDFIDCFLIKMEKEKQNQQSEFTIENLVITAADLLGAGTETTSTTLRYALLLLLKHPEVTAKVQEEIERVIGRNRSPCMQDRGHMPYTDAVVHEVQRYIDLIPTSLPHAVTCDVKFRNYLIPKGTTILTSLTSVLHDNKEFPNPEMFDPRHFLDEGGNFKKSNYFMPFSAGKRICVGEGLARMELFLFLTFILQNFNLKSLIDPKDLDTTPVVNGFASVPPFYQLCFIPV
How it was run: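 Reactions contain 5nM enzyme, 10uM Luciferin-H EGE (KM) and 50mM KPO4; compound preincubates 10 min at 37C, NADPH regeneration starts turnover for 60 min. Luminescence after detection reagent gives activity.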

[21] = biological target: DNA dC->dU-editing enzyme APOBEC-3G (Homo sapiens) (UniProt Q9HC16); test: qHTS for inhibitors of Vif-A3G interactions: Validation (AID 588379); note: 0% is about no effect
How it was run: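 Yellow fluorescence (Ex 488, Em 500-530) of Vif-coexpressing HeLa A3G-eYFP cells, scanned by Acumen cytometer, reports blocked A3G degradation. Cells plated at 700/well overnight at 37 deg C before compound addition, then a further overnight compound incubation at 37 deg C.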

[22] = qHTS Assay for Identification of Small Molecule Agonists for Hypoxia Response Element Signaling Pathway (AID 914; active = well fitted activation curve with a large enough effect in the signal ratio, with a control signal flat, not every such curve was filed as active; the % refers to the signal ratio; note: potency is the fitted concentration of half-maximal effect); details: ME-180 (cervical carcinoma) HRE-bla reporter, beta-lactamase ratio, CoCl2, 17 h; activation: stronger effect = higher value
How it was run: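 qHTS titration; ME-180 HRE-bla cells; EC50 CoCl2 co-treatment, 17 h at 37 degrees Celsius; CCF4 dye, ex 405nm, em 460nm and 530nm; %Activity from ratio; AC50.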

C[C@H](N[C@@H](C)CCc1ccccc1)[C@H](O)c1ccc(O)cc1
active: Potency [8] 2 µM | Potency [9] 0.0089 µM [stimulated with 10 pM TNF alpha]
inactive: activity change, negative = inhibition [1] 10.2% [at 38 µM] | outcome [2] | Potency [3] > 46 µM | Potency [4] > 46 µM | outcome [5] | outcome [6] | Potency [7] | outcome [10] | Potency [11] | outcome [12] | outcome [13] | outcome [14] | outcome [15] | outcome [16]

CC[C@]1(O)C(=O)OCc2c1cc1n(c2=O)Cc2cc3ccccc3nc2-1
inactive: Potency [3] > 46 µM | Potency [4] > 46 µM | outcome [5] | Potency [18] | Potency [19] | Potency [8] | Potency [20] | outcome [21]
active: Potency [17] 5.01 µM

Nc1c(C(=O)NCc2ccco2)c2nc3ccccc3nc2n1CCN1CCCCC1
inactive: activity change, negative = inhibition [1] 29.1% | Potency [3] > 20.6 µM
active: Potency [22] 7.94 µM

NCC[Se][Se]CCN
inactive: activity change, negative = inhibition [1] 19.7% [at 7.69 µM] | outcome [2] | Potency [3] > 46 µM | Potency [4] > 9.22 µM | activity change, negative = inhibition [5] -20.9% [at 11.4 µM] | outcome [6]

O=c1[nH]c(=O)n(CCc2ccccc2)c(O)c1C=NCCN1CCNCC1
inactive: activity change, negative = inhibition [1] 17.3% | outcome [2] | Potency [3] > 20.6 µM

COc1ccc(C[C@@H]2NC[C@H](O)[C@H]2OC(C)=O)cc1
inactive: Potency [17] | Potency [3] > 46 µM | Potency [4] > 46 µM | outcome [5] | outcome [6] | Potency [18] | Potency [20]

C[C@@H]1O[C@@H](O[C@H]2C[C@@H](O)[C@]3(CO)[C@@H]4[C@@H](O)C[C@]5(C)[C@H]([C@@H]6COC(=O)C6)CC[C@@]5(O)[C@H]4CC[C@@]3(O)C2)[C@H](O)[C@H](O)[C@@H]1O
inactive: Potency [17] | outcome [2] | Potency [3] > 46 µM | Potency [4] > 46 µM | outcome [6] | Potency [7] | outcome [10] | Potency [11] | outcome [12] | outcome [13] | outcome [14] | outcome [15] | outcome [16]

Cn1c(O)c(C=NC2CCN(Cc3ccccc3)CC2)c(=O)n(C)c1=O
inactive: activity change, negative = inhibition [1] -11.6% | outcome [2] | Potency [3] > 20.6 µM
